Results reported in ChEMBL document CHEMBL1961873, “Compounds: GSK PKIS; Assays: Nanosyn kinase panel” (2012).

target: Fibroblast growth factor receptor 1 (Homo sapiens) (UniProt P11362); settings: at 0.1 µM
Sequence (P11362 22-822 limits assumed): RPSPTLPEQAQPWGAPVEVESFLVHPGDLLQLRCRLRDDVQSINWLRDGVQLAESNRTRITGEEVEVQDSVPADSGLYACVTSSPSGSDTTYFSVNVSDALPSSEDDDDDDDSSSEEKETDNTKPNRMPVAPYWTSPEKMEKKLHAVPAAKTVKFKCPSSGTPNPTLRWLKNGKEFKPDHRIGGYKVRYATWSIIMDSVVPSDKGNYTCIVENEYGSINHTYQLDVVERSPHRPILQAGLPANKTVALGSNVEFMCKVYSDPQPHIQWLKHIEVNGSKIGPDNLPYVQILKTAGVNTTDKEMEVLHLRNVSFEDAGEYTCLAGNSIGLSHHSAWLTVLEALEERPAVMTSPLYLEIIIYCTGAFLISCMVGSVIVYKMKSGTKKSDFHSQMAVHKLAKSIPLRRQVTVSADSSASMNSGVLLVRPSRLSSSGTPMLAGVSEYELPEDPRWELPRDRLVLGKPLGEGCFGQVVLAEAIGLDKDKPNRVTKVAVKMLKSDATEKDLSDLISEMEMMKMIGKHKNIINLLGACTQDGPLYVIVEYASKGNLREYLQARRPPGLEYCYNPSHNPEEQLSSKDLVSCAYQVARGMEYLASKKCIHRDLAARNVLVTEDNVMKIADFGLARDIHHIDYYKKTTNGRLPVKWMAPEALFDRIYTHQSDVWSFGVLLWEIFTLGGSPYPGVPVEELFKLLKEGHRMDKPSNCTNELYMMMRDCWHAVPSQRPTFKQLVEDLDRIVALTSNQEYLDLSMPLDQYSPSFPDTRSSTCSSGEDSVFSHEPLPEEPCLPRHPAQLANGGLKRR

Row | Compound | inhibition
1 | CCn1c(-c2nonc2N)nc2ccc(F)cc21 | 3.73%
2 | [O-][S+]1CCN(Cc2ccc(-c3ccc4ncnc(Nc5ccc(OCc6ccccc6)c(Cl)c5)c4c3)o2)CC1 | -2.69%
3 | N#Cc1cccc(Nc2nccc(-c3cnn4ncccc34)n2)c1 | 4.73%
4 | CS(=O)(=O)CCNCc1nc(-c2ccc3ncnc(Nc4ccc(OCc5cccc(C(F)(F)F)c5)cc4)c3c2)cs1 | 2.15%
5 | COC(=O)c1ccc2c(c1)C(=Cc1cc(Br)c(O)c(Br)c1)C(=O)N2 | 3.15%
6 | NS(=O)(=O)c1cccc(-c2cc3ccncc3cc2OCc2ccccc2)c1 | 8.63%
7 | COc1ccc(-c2nn3ncccc3c2-c2ccnc(Nc3cccc(C(F)(F)F)c3)n2)cc1 | 1.38%
8 | Cc1cc(O)cc(C)c1/C=C/c1cncc(C(=O)N(C)C)c1 | 1.31%
9 | COc1cc(/C=N/Nc2ncnc3c2cnn3C(C)C)ccc1O | -0.65%
10 | CCOc1nccc2c1nc(-c1nonc1N)n2CC | 4.54%
11 | Oc1cccc(-c2nc(-c3ccccc3)[nH]c2-c2ccncc2)c1 | 1.95%
12 | Nc1nccc(C#Cc2cncnc2Nc2ccc(OCc3cccc(F)c3)c(Cl)c2)n1 | 5.53%
13 | Cc1ccc2c(-c3ccnc(Nc4ccc5c(c4)OCCO5)n3)c(-c3ccc(C(F)(F)F)cc3)nn2n1 | 0.28%
14 | CS(=O)(=O)Nc1cccc(-c2ccc3c(NC(=O)C4CC4)n[nH]c3c2)c1 | -6.27%
15 | Cc1cc(-c2ccccn2)cc(C)c1/C=C/c1cncc(-c2nn[nH]n2)c1 | 1.35%
16 | CN(C)CCCn1c(-c2nonc2N)nc2cnccc21 | 3.21%
17 | Cc1cc(Cl)cc2c1NC(=O)C2=NNc1ccc(S(N)(=O)=O)cc1 | 3.14%

Row | Compound | inhibition
18 | CN(c1ccc(NC(=O)Nc2ccc(OC(F)(F)F)cc2)cc1)c1ccnc(Nc2cccc(S(N)(=O)=O)c2)n1 | 2.49%
19 | COc1cc2ncn(-c3cc(OCc4ccccc4S(C)(=O)=O)c(C#N)s3)c2cc1OC | 12.1%
20 | Cc1ccc(O)cc1Nc1ccnc2ccc(S(C)(=O)=O)cc12 | 7.68%
21 | CN1CCN(C(=O)c2ccc(NC(=O)Nc3ccc(N(C)c4ccnc(Nc5ccc(CS(C)(=O)=O)cc5)n4)cc3)cc2)CC1 | 0.94%
22 | COC(=O)Nc1nc2cc(Oc3ccc(NC(=O)Nc4cccc(Br)c4)cc3)ccc2[nH]1 | 3.32%
23 | NS(=O)(=O)c1ccc(N/N=C2\C(=O)Nc3ccc(Cl)cc32)cc1 | 1.63%
24 | Cc1nc(-c2ccccc2)n2nc(NCCCN3CCOCC3)ncc12 | -1.62%
25 | COc1cc(Nc2nccc(-c3cnn4ncccc34)n2)cc(OC)c1 | -4.05%
26 | NS(=O)(=O)c1cccc(Nc2cc(-c3ccc(F)cc3)n[nH]2)c1 | 0.46%
27 | COc1ccc2ncnc(Nc3ccc(OCc4ccccc4)cc3)c2c1 | 1.89%
28 | Cc1ccc2c(c1)/C(=N/Nc1ccc(S(N)(=O)=O)cc1)C(=O)N2 | 0.1%
29 | Cc1ccc(C(=O)NC2CC2)cc1-c1ccc2[nH]ncc2c1 | -0.69%
30 | NS(=O)(=O)c1ccc(NC=C2C(=O)Nc3ccc4ncsc4c32)cc1 | 13.4%
31 | CCS(=O)(=O)c1ccc(OC)c(Nc2ncc(-c3cccc(OC)c3)o2)c1 | 9.22%
32 | c1ccc(Cc2nc3ccc(Nc4ncnc5ccccc45)cc3[nH]2)cc1 | 2.15%
33 | NC(=O)c1cccc(Nc2nccc(Nc3cccc(F)c3)n2)c1 | 9.63%
34 | CCCN1CCCC(c2ccc(Nc3nc(Nc4cc(F)ccc4C(N)=O)c4cc[nH]c4n3)c(OC)c2)C1 (configuration not stated) | 3.11%

target: Fibroblast growth factor receptor 1 (Homo sapiens) (UniProt P11362); settings: at 1 µM

Row | Compound | inhibition
35 | CCn1c(-c2nonc2N)nc2ccc(F)cc21 | 10.2%
36 | [O-][S+]1CCN(Cc2ccc(-c3ccc4ncnc(Nc5ccc(OCc6ccccc6)c(Cl)c5)c4c3)o2)CC1 | 1.21%
37 | N#Cc1cccc(Nc2nccc(-c3cnn4ncccc34)n2)c1 | 8.94%
38 | CS(=O)(=O)CCNCc1nc(-c2ccc3ncnc(Nc4ccc(OCc5cccc(C(F)(F)F)c5)cc4)c3c2)cs1 | 4.98%
39 | COC(=O)c1ccc2c(c1)C(=Cc1cc(Br)c(O)c(Br)c1)C(=O)N2 | 6.87%
40 | NS(=O)(=O)c1cccc(-c2cc3ccncc3cc2OCc2ccccc2)c1 | 10.7%
41 | COc1ccc(-c2nn3ncccc3c2-c2ccnc(Nc3cccc(C(F)(F)F)c3)n2)cc1 | -1.86%
42 | Cc1cc(O)cc(C)c1/C=C/c1cncc(C(=O)N(C)C)c1 | 1.65%
43 | COc1cc(/C=N/Nc2ncnc3c2cnn3C(C)C)ccc1O | 2.77%
44 | CCOc1nccc2c1nc(-c1nonc1N)n2CC | 7.51%
45 | Oc1cccc(-c2nc(-c3ccccc3)[nH]c2-c2ccncc2)c1 | 7.19%
46 | Nc1nccc(C#Cc2cncnc2Nc2ccc(OCc3cccc(F)c3)c(Cl)c2)n1 | 4.02%
47 | Cc1ccc2c(-c3ccnc(Nc4ccc5c(c4)OCCO5)n3)c(-c3ccc(C(F)(F)F)cc3)nn2n1 | 1.17%
48 | CS(=O)(=O)Nc1cccc(-c2ccc3c(NC(=O)C4CC4)n[nH]c3c2)c1 | 0.55%
49 | CN(C)CCCn1c(-c2nonc2N)nc2cnccc21 | 3.42%
50 | Cc1cc(Cl)cc2c1NC(=O)C2=NNc1ccc(S(N)(=O)=O)cc1 | 2.77%
51 | CN(c1ccc(NC(=O)Nc2ccc(OC(F)(F)F)cc2)cc1)c1ccnc(Nc2cccc(S(N)(=O)=O)c2)n1 | 20.3%

Row | Compound | inhibition
52 | COc1cc2ncn(-c3cc(OCc4ccccc4S(C)(=O)=O)c(C#N)s3)c2cc1OC | 19.3%
53 | Cc1ccc(O)cc1Nc1ccnc2ccc(S(C)(=O)=O)cc12 | 8.34%
54 | CN1CCN(C(=O)c2ccc(NC(=O)Nc3ccc(N(C)c4ccnc(Nc5ccc(CS(C)(=O)=O)cc5)n4)cc3)cc2)CC1 | 4.44%
55 | COC(=O)Nc1nc2cc(Oc3ccc(NC(=O)Nc4cccc(Br)c4)cc3)ccc2[nH]1 | 0.5%
56 | NS(=O)(=O)c1ccc(N/N=C2\C(=O)Nc3ccc(Cl)cc32)cc1 | 1%
57 | Cc1nc(-c2ccccc2)n2nc(NCCCN3CCOCC3)ncc12 | -3.57%
58 | COc1cc(Nc2nccc(-c3cnn4ncccc34)n2)cc(OC)c1 | 7.3%
59 | NS(=O)(=O)c1cccc(Nc2cc(-c3ccc(F)cc3)n[nH]2)c1 | 3.62%
60 | COc1ccc2ncnc(Nc3ccc(OCc4ccccc4)cc3)c2c1 | -1.53%
61 | Cc1ccc2c(c1)/C(=N/Nc1ccc(S(N)(=O)=O)cc1)C(=O)N2 | 4.71%
62 | Cc1ccc(C(=O)NC2CC2)cc1-c1ccc2[nH]ncc2c1 | -5.16%
63 | NS(=O)(=O)c1ccc(NC=C2C(=O)Nc3ccc4ncsc4c32)cc1 | 41.9%
64 | CCS(=O)(=O)c1ccc(OC)c(Nc2ncc(-c3cccc(OC)c3)o2)c1 | 40.2%
65 | c1ccc(Cc2nc3ccc(Nc4ncnc5ccccc45)cc3[nH]2)cc1 | 1.67%
66 | NC(=O)c1cccc(Nc2nccc(Nc3cccc(F)c3)n2)c1 | 10.2%
67 | CCCN1CCCC(c2ccc(Nc3nc(Nc4cc(F)ccc4C(N)=O)c4cc[nH]c4n3)c(OC)c2)C1 (configuration not stated) | 3.44%
